Data as given in PubChem BioAssay AID1159580 (chemical genetic matrix, 2015).
Values joined by “and” are separate entries in the source; they are usually repeats but may differ in a detail not shown here. Equal entries are not always repeated. Out of some 5,500 compounds screened, about 2,000 (36%) were called active. About 18% were inconclusive and are not listed. Rule as the data show it: active = normalized growth mostly below about 0.91 (no sharp cut-off); inconclusive = no clear call, values can overlap the other calls; inactive = mostly above about 0.92. This is one part of the list.

Assay: chemical genetic growth profiling, strain panel (AID 1159580);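 also: tested at 20 µM; growth read once vehicle control cultures reached saturation at 30 °C; 1 = growth at the plate median or of vehicle wells; lower values mean less growth of the strain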
Settings: S. cerevisiae deletion strains, growth OD

Measured: normalized growth

CC1(C)O[C@@H]2CC3C4C[C@H](F)C5=CC(=O)CC[C@]5(C)C4[C@@H](O)C[C@]3(C)[C@]2(C(=O)CO)O1 (stereo partly specified)
inactive: locus YAL013W, strain DEP1, active compounds read low 1.02 | locus YAL021C, strain ccr4, active compounds read low 0.971 | locus YAL026C, strain drs2, active compounds read low 1.01 | locus YAL030W, strain snc1, active compounds read low 1.01 | locus YBL061C, strain skt5, active compounds read low 1.01 | locus YBR009C, strain hhf1, active compounds read low 1 | locus YBR021W, strain FUR4, active compounds read low 1.02 | locus YBR023C, strain chs3, active compounds read low 1 | locus YBR171W, strain sec66, active compounds read low 1.01 | locus YBR229C, strain ROT2, active compounds read low 1.01 | locus YBR231C, strain swc5, active compounds read low 1 | locus YBR279W, strain paf1, active compounds read low 0.994 | locus YCL011C, strain gbp2, active compounds read low 1 | locus YCL016C, strain dcc1, active compounds read low 0.992 | locus YCL029C, strain bik1, active compounds read low 1.01 | locus YCL069W, strain vba3, active compounds read low 1 | locus YCR088W, strain abp1, active compounds read low 1.01 | locus YDL005C, strain med2, active compounds read low 1.03 | locus YDL035C, strain GPR1, active compounds read low 1.01 | locus YDL040C, strain nat1, active compounds read low 1.01 | locus YDL074C, strain BRE1, active compounds read low 1.04 | locus YDL101C, strain DUN1, active compounds read low 1.02 | locus YDL134C, strain PPH21, active compounds read low 1.01 | locus YDL185W, strain tfp1, active compounds read low 1.01 | locus YDL192W, strain arf1, active compounds read low 1.01 | locus YDR001C, strain nth1, active compounds read low 1 | locus YDR069C, strain doa4, active compounds read low 1.01 | locus YDR101C, strain arx1, active compounds read low 0.998 | locus YDR137W, strain rgp1, active compounds read low 0.995 | locus YDR150W, strain NUM1, active compounds read low 1.03 | locus YDR159W, strain sac3, active compounds read low 0.939 | locus YDR162C, strain NBP2, active compounds read low 1.03 | locus YDR195W, strain ref2 0.991 | locus YDR297W, strain sur2, active compounds read low 1.01 | locus YDR318W, strain mcm21, active compounds read low 0.999 | locus YDR334W, strain swr1, active compounds read low 1.01 | locus YDR335W, strain msn5, active compounds read low 1 | locus YDR388W, active compounds read low 1.01 | locus YDR392W, strain spt3, active compounds read low 0.931 | locus YDR502C, strain sam2, active compounds read low 1 | locus YEL003W, strain gim4, active compounds read low 0.999 | locus YEL037C, strain rad23, active compounds read low 1.01 | locus YEL061C, strain CIN8 (second series), active compounds read low 1.01 | locus YEL061C, strain CIN8, active compounds read low 1.01 | locus YER015W, strain faa2, active compounds read low 1.01 | locus YER016W, strain bim1, active compounds read low 1 | locus YER110C, active compounds read low 0.998 | locus YER111C, strain swi4, active compounds read low 1 | locus YER155C, strain BEM2 (second series), active compounds read low 1.03 | locus YER155C, strain BEM2, active compounds read low 1 | locus YER167W, strain BCK2, active compounds read low 1.01 | locus YFR010W, strain ubp6, active compounds read low 1.01 | locus YGL078C, strain dbp3, active compounds read low 0.995 | locus YGL086W, strain mad1, active compounds read low 1 | locus YGL167C, strain pmr1, active compounds read low 0.996 | locus YGL173C, strain kem1, active compounds read low 1.02 | locus YGL227W, strain vid30, active compounds read low 1 | locus YGL240W, strain doc1, active compounds read low 1 | locus YGL248W, strain PDE1, active compounds read low 1.01 | locus YGL253W, strain hxk2, active compounds read low 1 | locus YGR078C, strain PAC10, active compounds read low 1.02 | locus YGR135W, strain pre9, active compounds read low 1 | locus YGR229C, strain SMI1, active compounds read low 1.02 | locus YGR252W, strain gcn5, active compounds read low 0.983 | locus YHR013C, strain ard1, active compounds read low 0.994 | locus YHR027C, strain rpn1, active compounds read low 1.02 | locus YHR030C, strain SLT2, active compounds read low 1 and 1.02 | locus YHR079C, strain IRE1 (second series), active compounds read low 0.999 | locus YHR079C, strain IRE1, active compounds read low 1.03 | locus YHR094C, strain hxt1, active compounds read low 1.01 | locus YHR129C, strain ARP1, active compounds read low 1.01 | locus YHR142W, strain chs7, active compounds read low 1 | locus YHR200W, strain rpn10, active compounds read low 1.01 | locus YIL066C, strain RNR3, active compounds read low 1 | locus YIL073C, strain SPO22, active compounds read low 1.01 | locus YIL125W, strain kgd1, active compounds read low 0.995 | locus YIR030C, strain dcg1, active compounds read low 1.01 | locus YJL092W, strain hpr5, active compounds read low 1.02 | locus YJL095W, strain BCK1 (second series), active compounds read low 1.01 | locus YJL095W, strain BCK1, active compounds read low 0.999 and 1.02 | locus YJL115W, strain asf1, active compounds read low 1.01 | locus YJL129C, strain trk1, active compounds read low 1.02 | locus YJL134W, strain LCB3, active compounds read low 1.01 | locus YJL154C, strain vps35, active compounds read low 1.01 | locus YJL164C, strain tpk1, active compounds read low 0.982 | locus YJL166W, strain qcr8, active compounds read low 1.01 | locus YJL168C, strain set2, active compounds read low 1.01 | locus YJL187C, strain SWE1 (second series), active compounds read low 1.01 | locus YJL187C, strain SWE1, active compounds read low 1.01 | locus YJR043C, strain POL32, active compounds read low 0.994 | locus YJR066W, strain TOR1, active compounds read low 0.957
